uPA surface inh – cell surface uPA generation inhibition; cell surface uPA generation assay, qHTS; Potency, µM (top dose mostly 38.3 µM), inactives show top-dose activity change, negative = inhibition, most hits filed as inhibitors; 330,000 tested, 0.31% active; AID 540303; active = well fitted inhibition curve with a large enough effect; inconclusive = small, poorly fitted or top-dose-only effect; inactive = no such curve, though single readings can be large or run the other way; tested in mouse RAW 264.7 cells; note: % is set by controls: 0 for no effect and ±100 for the full control effect; nearly all actives have a fitted effect of over 55% in size
Mito fusion yeast – inhibitors of mitochondrial division or activators of mitochondrial fusion. 320,000 tested, 0.23% active. Potency, µM (top dose mostly 46.1 µM), for the others: at the highest dose growth rescue (activation), usual class: activators. AID 485298. S. cerevisiae fusion-defective mutant growth rescue, CellTiterGlo 48 h; note: % of control where 0% means no effect; nearly all actives have a fitted effect of over 45% in size
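Temperature-sensitive fusion-defective S. cerevisiae (e.g. fzo1-1, mgm1-5) were grown with compound in YPEG medium (3% ethanol, 3% glycerol) for 48 hours at 37C. Growth rescue was measured as viability by CellTiterGlo luminescence after 10 minutes at ambient.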
Chronic BCR inh – inhibitors of chronic active B-cell receptor signaling; 340,000 tested, 0.05% active; ABC-DLBCL IkBa-CBG/CBR reporter, luminescence ratio, 4 h; AID 493014; Potency, µM (top dose mostly 46.1 µM), without a hit: at the highest dose activity change, negative = inhibition, hits mostly inhibitors; active = well fitted inhibition curve with a large enough effect in the signal ratio, with a control signal flat, not every such curve was filed as active; inconclusive = small, poorly fitted or top-dose-only effect, or effect the other way, or a change in a side signal; the % refers to the signal ratio;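 note: plate controls were basal doxycycline-induced cells for no effect and cells given 10 µM MG132 for full effect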
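TMD8 human ABC-DLBCL cells with doxycycline-inducible IκBα–green luciferase fusion and unfused red luciferase, in 0.5% FBS medium; compounds up to 46 uM, 4 h at 37C. Green/red luminescence ratio, filter-overlap corrected, fitted to concentration-response curves.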
a7 integrin act – activators of alpha7 integrin expression for muscular dystrophy; AID 624291; Potency, µM (top dose mostly 38.3 µM), without a hit: at the highest dose activation, usual class: activators; 350,000 tested, 0.064% active; alpha7betagal myoblasts, beta-gal FDG fluorescence, 48 h;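 note: 100% = response of the positive control SU9516; nearly all actives have a fitted effect of over 60% in size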
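Alpha7betagal+/- myoblasts (passage 13) were plated 16-24 hr, then exposed to compounds (1:260 dilution of DMSO stock) for 48 hours at 37C. After MPER lysis, β-galactosidase reporter activity was read as FDG fluorescence (ex 480/em 540) after 30 minutes.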
RORg inh – blocks mouse ROR gamma transcriptional activity; Drosophila S2 Gal4-RORgamma UAS-luciferase reporter, 20 h; P51450; Potency, µM (series often up to 53.6 µM), inactives show top-dose activity change, negative = inhibition, most hits filed as inhibitors; 310,000 tested, 5.4% active; note: % is set by controls: 0 for no effect and ±100 for the full control effect; nearly all actives have a fitted effect of over 60% in size
Target sequence (P51450 whole entry, looked up, the tested form may be a part): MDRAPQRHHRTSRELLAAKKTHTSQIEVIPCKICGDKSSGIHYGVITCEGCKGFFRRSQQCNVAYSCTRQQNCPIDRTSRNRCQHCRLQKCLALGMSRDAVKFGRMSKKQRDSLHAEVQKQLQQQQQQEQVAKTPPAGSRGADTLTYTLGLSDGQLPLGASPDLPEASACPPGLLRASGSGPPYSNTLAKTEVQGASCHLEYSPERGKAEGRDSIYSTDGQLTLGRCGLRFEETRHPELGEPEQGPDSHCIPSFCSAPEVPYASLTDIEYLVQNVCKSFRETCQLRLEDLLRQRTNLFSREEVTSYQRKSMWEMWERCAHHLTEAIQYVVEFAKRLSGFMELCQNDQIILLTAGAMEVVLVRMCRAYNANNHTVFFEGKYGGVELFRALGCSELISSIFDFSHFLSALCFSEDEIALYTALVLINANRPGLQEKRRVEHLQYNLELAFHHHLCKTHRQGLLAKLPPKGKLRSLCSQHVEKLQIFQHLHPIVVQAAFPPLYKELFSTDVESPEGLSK
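Compounds are pin-transferred onto Drosophila Schneider cells expressing a copper-inducible Gal4–ROR gamma transactivation domain fusion. After 1 hr, copper sulfate is added to 700 uM final; luciferase is read 20 hr later.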
Gal4-VP16 FLuc – inhibits Gal4-VP16 luciferase reporter, ROR gamma counter-screen | AID 2546 | Potency, µM (titrated, usually from 53.6 µM), without a hit: at the top dose activity, negative = inhibition, usual class: inhibitors | Drosophila S2 Gal4-VP16 UAS-luciferase, luminescence, 20 h | 310,000 tested, 3.5% active;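 note: Gal4-VP16 expression switched on by copper sulfate through the metallothionein promoter; % is set by controls: 0 for no effect and ±100 for the full control effect; nearly all actives have a fitted effect of over 50% in size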
The depositor's hits bear a star; ? = inconclusive; / = no result given; [ ] = another dose, or the depositor's remark. Only some compounds are listed: those with a hit (about 5.5% of all), similar ones and a draw of the others. Unless noted, calls come from the whole dose curve; as a rule, active = well fitted curve in the direction sought with a large enough effect; inconclusive = small, poorly fitted or top-dose-only effect, or another doubt; inactive = no such curve, though single readings can be large; an effect the other way counts as inactive or inconclusive. Potency is the fitted concentration of half-maximal effect.

SMILES	uPA surface inh	Mito fusion yeast	Chronic BCR inh	a7 integrin act	RORg inh	Gal4-VP16 FLuc
O=C(Nc1nc2ccccc2[nH]1)C1CCCO1 (stereo not given)	-3%	3%	-5%	-8%	0%	5%
O=C(NCc1ccc2c(c1)CCN2C(=O)c1ccc(F)cc1)c1cc2ccccc2[nH]1	/	/	8%	/	/	/
Cc1noc(C)c1S(=O)(=O)N(C)C[C@H]1Oc2c(NC(=O)NC(C)C)cccc2C(=O)N([C@H](C)CO)C[C@@H]1C	6%	/	-1%	-2%	/	/
O=C(N/C(=C\c1ccccc1)C(=O)N1CCCCC1)c1ccco1	-1%	-1%	-12%	9%	-3%	5%
COCC(=O)N1CCC2(CC1)CCN(C(=O)Nc1cccc(C#N)c1)CC2	/	/	/	/	14%	1%
CCNC(=S)NNC(=S)NCc1ccccc1	10%	/	-1%	-7%	7.1µM*	?
Cc1ccc2c(c1)COc1c3ccc(C(=O)NCCO)cc3nn1-2	?	18%	5%	-5%	?	?
Cc1c[nH]c2cccc(OCC(O)CNC(C)(C)C)c12 (stereo not given)	/	4%	?	-24%	1.4µM*	-11%
COc1ccccc1-c1c(C)nn2c(NCCN3CCCC3)cc(C)nc12	-14%	-1%	4%	-9%	6.3µM*	7.1µM*
O=C(O)c1ccc(S(=O)(=O)N[C@H](Cc2ccc([N+](=O)[O-])cc2)C(=O)O)cc1	/	-3%	9%	/	4%	-4%
Cc1ccc(C#CC[N+]2(CC#Cc3ccc(C)cc3)CCCCC2)cc1	7.1µM*	-6%	?	?	?	7.1µM*
CCc1nc2c(c(=O)[nH]1)C1(CCCC1)Cc1ccccc1-2	-1%	2%	-13%	7%	17%	-6%
COc1ccccc1CN(Cc1nc2ccccc2c(=O)[nH]1)C(=O)Nc1cccc(C)c1	12%	23%	?	17%	7.1µM*	6%
CCC(C)C(=O)OCC1(c2ccc(C)cc2OC(=O)C(C)C)CO1 (stereo not given)	5%	-12%	?	-45%	0%	?
CCc1ccc(-c2cc(C(=O)N/N=C/c3ccco3)[nH]n2)cc1	-9%	5%	0%	-24%	20µM*	2%[10 µM]
CCc1ccc(OCCCCCn2ccnc2)cc1	-2%	-11%	7%	-39%	11µM*	?
COc1cccc2cc(C(C)N(CCCN3CCOCC3)C(=S)Nc3cccc(C)c3)oc12 (stereo not given)	-4%	-2%	-16%	6%	?	-6%
Cc1onc(-c2c(Cl)cccc2Cl)c1C(=O)NC(=S)N1CCOCC1	-17%	3%	-13%	2%	0.16µM*	0.71µM*
NCCCC[C@H](NC(=O)[C@H](Cc1c[nH]c2ccccc12)NC(=O)[C@H](CC(=O)O)NC(=O)[C@H](Cc1cnc[nH]1)NC(=O)[C@H](CO)NC(=O)[C@H](Cc1c[nH]c2ccccc12)NC(=O)[C@H](Cc1cnc[nH]1)NC(=O)[C@@H]1CCC(=O)N1)C(=O)N1CCC[C@H]1C(=O)NCC(N)=O	/	/	/	/	10%	-12%
COc1ccc(-c2csc(NC(=O)CS(=O)(=O)c3ccccc3)n2)cc1OC	/	/	/	-2%	/	/
COc1cccc(C(=O)N/N=C(/CCC(=O)O)c2ccccc2)c1	-7%	-1%	?	2%	?	25%
Cc1ccc(O)c(Sc2cc(C)ccc2O)c1	6%	28%	3%	-17%	?	13µM*
CN(C)c1ccc(CNc2nc3ccccc3n2C)cc1	/	/	/	7%	/	/
CCc1ccc(OCCn2ccnc2)cc1	-2%	-14%	2%	-19%	-12%	-7%
S=c1[nH]nc(-c2ccccn2)n1/N=C/c1ccc(Cl)c(Cl)c1	6%	3%	7%	8%	7.1µM*	-23%
SMILES	uPA surface inh	Mito fusion yeast	Chronic BCR inh	a7 integrin act	RORg inh	Gal4-VP16 FLuc
COc1ccc(/C(C)=N/NC(=S)NCc2ccco2)cc1	-5%	0%	?	-20%	2.8µM*	5.6µM*
CCOC(=O)C(=Cc1ccc(OCc2ccc([N+](=O)[O-])cc2)c(OC)c1)C(=O)OCC	-13%	6%	-7%	-46%	14µM*	?
CC1CCCCC1NC(=O)CCCCCn1c(=S)[nH]c2ccccc2c1=O (stereo not given)	0%	-30%	-6%	?	16µM*	7%
COC(=O)c1ccc(-n2c(C)cc(C(=O)CCl)c2C)cc1	6.3µM*	-5%	?	-36%	11µM*	-93%
CCN(CC)c1ccc(/C=N/NC(=O)c2ccco2)cc1	-5%	-1%	?	3%	14µM*	?
O=C1/C(=C\c2ccc(O)cc2)SC(=S)N1Cc1ccccc1	-1%	-28%	?	-48%	?	-12%
Cc1ccc(P(C)(=O)c2ccc(C)cc2)cc1	-1%	0%	3%	-9%	0%	1%
CCOc1ccccc1NC(=S)N1CCN(c2nc(-c3ccc(F)cc3)cs2)CC1	12%	4%	?	-31%	11µM*	?
CCOC(=O)Cc1csc(NC(=S)NC(=O)c2ccccc2Br)n1	-1%	9%	?	2%	5.6µM*	4µM*
Cc1ccc(S(=O)(=O)CC(c2ccccc2)N2CCCCC2)cc1 (stereo not given)	3%	1%	-4%	-28%	-3%	-10%
CCCn1c(C(C)Nc2nc(-c3cccc(Br)c3)cs2)nc2ccccc21 (stereo not given)	6%	-11%	-11%	24%	4.5µM*	?
S=C1N(c2ccccc2)CN(C2CCCCC2)CN1c1ccccc1	3%	-19%	-9%	3%	11µM*	20µM*
Cc1cccn2c(=O)c3cc(C(=O)NC4CCCC4)n(C)c3nc12	?	3%	?	18%	22%	-14%
COc1ccc(/C=N/Nc2cc(C)nc3ccc(OC)cc23)c(OC)c1	-12%	-2%	?	-41%	11µM*	10µM*
COc1ccc(NC(=O)c2cc3ccc(O)cc3o/c2=N\O)cc1	-18%	1%	?	-5%	0.063µM*	0.1µM*
CC(C)N(C)S(=O)(=O)c1ccc(NC(=O)CSC(=S)N2CCCC2)cc1	-1%	7%	-11%	-1%	/	/
O=C(NC(=S)NNC(=O)c1cccs1)c1ccco1	/	23%	?	10%	2.8µM*	?
CCC1(C)Cc2c(sc3nc(NN)n(C)c(=O)c23)CO1 (stereo not given)	-6%	1%	?	-50%	-10%	14µM*
CCn1cc2nc(SCC(=O)Nc3ccc(F)cc3F)n(Cc3ccccc3)c(=O)c2n1	1%	-1%	?	33%	?	-21%
CC(C)=CCn1cnc2c1c(=O)n(C)c(=O)n2C	/	/	/	/	-6%	3%
COc1ccc(N(C)C(=O)c2oc(=O)c3ccccc3c2-c2ccc(C)cc2)c(OC)c1	8%	23%	-1%	23%	39%	-6%
O=c1cc(-c2cccc(O)c2O)oc2ccccc12	/	/	/	/	-36%	-15%
O=C(Nc1ncccc1O)c1cccc(S(=O)(=O)NCc2ccccc2)c1	-5%	2%	-5%	9%	/	/

Assay outcomes (PubChem BioAssay)
